# Shown are actives, neighbours in structure and some others; about 28% of the full set was active somewhere.
# CYP2C19 inhib = human CYP2C19 inhibition | inhibition, % at 5 µM | hit rate 21% among 96,000 | CYP2C19 Supersomes, luciferin-H EGE luminescence, 30 min | AID 778 | P33261;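 active = CYP2C19 inhibition above a set limit at 5 µM in the primary screen, cut at about 50% in these data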;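 note: plate controls were negative control wells for no effect and 2.5 mM tranylcypromine positive control for full effect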
# Target sequence (P33261 whole entry, looked up): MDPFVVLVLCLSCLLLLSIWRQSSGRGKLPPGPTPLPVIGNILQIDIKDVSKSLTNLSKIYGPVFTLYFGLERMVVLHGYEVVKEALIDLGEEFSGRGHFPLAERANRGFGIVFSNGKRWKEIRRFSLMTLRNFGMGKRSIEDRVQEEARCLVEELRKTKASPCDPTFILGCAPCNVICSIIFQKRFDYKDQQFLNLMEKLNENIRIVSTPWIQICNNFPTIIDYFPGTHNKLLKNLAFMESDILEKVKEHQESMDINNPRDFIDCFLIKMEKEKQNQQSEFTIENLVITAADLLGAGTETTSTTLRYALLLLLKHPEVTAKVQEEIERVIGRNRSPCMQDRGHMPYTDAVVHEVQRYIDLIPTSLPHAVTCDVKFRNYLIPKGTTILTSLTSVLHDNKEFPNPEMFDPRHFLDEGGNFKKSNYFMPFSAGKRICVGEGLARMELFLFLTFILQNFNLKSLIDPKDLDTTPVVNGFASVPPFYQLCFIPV
# hDAT+cocaine = human DAT dopamine uptake with cocaine, either direction; Q01959; LLC-PK1 hDAT cells, [14C]-dopamine uptake with cocaine IC80; actives deviate in either direction; B-score at 10 µM; hit rate 1.3% among 110,000;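 active = Z score or B-score, a plate-position-corrected score, falls beyond the plate's 99.7% confidence bounds, in either direction; inactive = both scores lie inside the 99.7% bounds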;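 note: scored against the spread of the other compound wells on the same plate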
# D1 mod = allosteric modulators of human D1 dopamine receptor | B-score at 10 µM | P21728 | HEK293 D1, CRE-luciferase, dopamine EC30 potentiation; actives deviate in either direction | hit rate 5.9% among 58,000;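 active = luminescence count or its row- and column-corrected plate score outside the 99.7% band of the plate's sample wells, on either side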
# CYP2C9 act = CYP2C9 (human) activation. hit rate 1.4% among 96,000. recombinant CYP2C9, luciferin-H conversion, luminescence; stronger effect = higher value; factor 1 = untreated enzyme, 0 = blocked. activation factor at 5 µM;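 active = activation factor of 2 or more for CYP2C9 at a 5 µM dose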;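 note: 0 = sulfaphenazole-blocked wells and 1 = vehicle-only wells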
# CYP2C9 inhib = human CYP2C9 inhibition. CYP2C9 Supersomes, luciferin-H conversion, luminescence. inhibition, % at 5 µM. hit rate 20% among 96,000;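 active = blocking of liver enzyme CYP2C9 beyond about 50% at 5 µM, limit read from the data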
# CYP2C19 act = activators of human cytochrome P450 2C19; P33261; AID 1025; 96,000 tested, under 10 active; recombinant CYP2C19, luciferin-H EGE luminescence; stronger effect = higher value; 0 = fully inhibited enzyme, 1 = untreated enzyme; activation factor at 5 µM;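 active = activation factor of at least 2 at 5 µM in the primary screen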;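 note: 0 = wells with 2.5 mM tranylcypromine and 1 = vehicle-only wells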
# The depositor's hits bear a star; · = no result given.
SMILES,CYP2C19 inhib,hDAT+cocaine,D1 mod,CYP2C9 act,CYP2C9 inhib,CYP2C19 act
CNC(C(=O)c1ccccc1)C(OC(C)C)c1ccc(Cl)cc1 (stereo not drawn),62.8*,-0.386,·,0.6,36.8,0.4
OCCOCC#CCN1CCOCC1,-6.6,·,-0.314,0.9,5.6,1.1
COc1c2c(cc3c1OCO3)CC[N+](C)=C2,·,-0.915,·,·,·,·
O=C(Nc1ccc(Cl)cc1)O/N=C(\c1ccccc1)c1ccccn1,17.8,0.083,·,0.4,56.7*,0.8
CCN1CCN(Cc2cc(Br)ccc2O)CC1,21.5,0.523,·,1.3,-32.7,0.8
COc1cccc(OCC(=O)N2CCN(C)CC2)c1,54.4*,-0.947,·,1.2,-15.2,0.5
CN[C@H](C)[C@H](O)c1ccccc1,·,1.34,·,·,·,·
c1ccc2c(c1)CNc1ccccc1O2,48.5,-0.314,0.209,0.9,8.3,0.5
CCC(C)N1C(=O)NC(=O)C2(Cc3cc(C)ccc3N(C)C2)C1=O (stereo not drawn),89.4*,0.0256,-0.117,0.3,69.7*,0.1
O=c1c2ccccc2[se]n1-c1ccccc1,·,0.0611,0.412,·,·,·
C(#CCN1CCOCC1)COCc1ccccc1,1.3,-0.966,0.213,1,-3.3,1
O=c1cccc2n1CC1CC2CN(Cc2ccc3c(c2)OCO3)C1 (stereo not drawn),57.4*,0.78,0.313,0.5,52.2*,0.4
COc1ccc(C(=O)N2CCOCC2)cc1S(=O)(=O)N1CCC(C)CC1,-9.1,0.0174,0.944,0.7,26.8,1.1
CC1CCC[C@H](O)CCCCCc2cc(O)cc(O)c2C(=O)O1 (stereo partly drawn),·,-0.603,·,·,·,·
O=c1[nH]c(=O)n(Cc2ccccc2)c(O)c1C=NCCN1CCOCC1,2.9,0.366,0.655,1.1,-5.8,1
COC(=O)CC1(CC(=O)OC)C(=O)NC(=O)NC1=O,-2.5,-0.045,0.406,1.1,-6.4,1
O=P(O)(O)C12CC3CC(CC(C3)C1)C2,44.6,0.715,-0.998,0.4,62.3*,0.6
CN1OCC2Cn3c(nc4ccccc43)C21 (stereo not drawn),·,-0.478,·,·,·,·
CC1CCC/C=C/C2CC(O)CC2C(O)/C=C/C(=O)O1 (stereo not drawn),11.1,0.0273,·,1.1,-11.4,0.9
Cc1ccc2c(c1)N(CCC(=O)N1CCC3(CC1)OCCO3)C(=O)CO2,95.1*,0.0267,-1.57,1.8,-77.0,0
COc1ncccc1C(=O)NCC(CC(=O)O)c1ccccc1 (stereo not drawn),6.4,0.774,2.14,0.7,31.9,0.9
O=C(Cc1ccccc1)OC(COCc1ccccc1)CN1CCOCC1 (stereo not drawn),72.7*,-0.13,-0.667,0.6,44.5,0.3
CCN1CCN(Cc2cc(Br)cc(Br)c2O)CC1,60.5*,-0.0394,·,0.9,9.0,0.4
CCCCCSc1cc(OC)c(CCN)cc1OC,96.5*,0.813,·,0.5,45.2,0
CN1/C(=C\C=C\C2=[N+](C)c3ccc4ccccc4c3C2(C)C)C(C)(C)c2ccccc21,67.4*,-0.0452,·,0.4,55.7*,0.3
SMILES,CYP2C19 inhib,hDAT+cocaine,D1 mod,CYP2C9 act,CYP2C9 inhib,CYP2C19 act
Cc1cc(C)nc(-n2c(C)nc3cc(Cl)ccc3c2=O)c1,40.9,-0.419,·,0.1,89.8*,0.6
CCCCCCCSc1cc(OC)c(CCN(C)C)cc1OC,66.9*,0.0347,·,1,-1.0,0.3
C=C(C)[C@H]1CN[C@H](C(=O)O)[C@H]1CC(=O)O,·,-0.702,·,·,·,·
Cc1ccc(OCC(=O)N2CCN(C)CC2)c(Br)c1,10.2,-0.743,-0.921,1.1,-13.1,0.9
CC1Oc2cc3c(-c4c(O)cc(O)c5c(O)c6c(cc45)OC(C)C(C)C6=O)c(O)cc(O)c3c(O)c2C(=O)C1C (stereo not drawn),·,-2.14,·,·,·,·
Cc1ccc2c(c1)N(CCC(=O)N1CCC3(CC1)OCCO3)C(=O)C(C)O2 (stereo not drawn),89.2*,0.0167,-0.147,1.3,-29.7,0.1
COc1cc(NC(=O)CN2C3CCC2CC(O)(c2cccnc2)C3)cc(OC)c1 (stereo not drawn),8.7,0.878,·,0.9,7.9,0.9
O=P(C(c1c[nH]c2ccccc12)N1CCOCC1)(N1CCOCC1)N1CCOCC1 (stereo not drawn),-10.5,0.51,·,0.2,75.3*,1.1
CN1C(=O)N(C)C(=O)C2(Cc3c(ccc4ccccc34)N(C)C2)C1=O,65.7*,1.31,-0.0827,0.7,33.9,0.3
CCCCn1c(=O)c(C(=O)NCc2ccncc2)c(O)c2ccccc21,91.9*,0.794,1.44,0,100.2*,0.1
COc1ccc(CN2CC3CC(C2)c2cccc(=O)n2C3)cc1OC (stereo not drawn),-4.3,-0.59,1.13,1,-0.1,1
CCCCCCCCCOc1ccc2[nH]cc(CCN)c2c1,·,2.05,·,·,·,·
CON(C)C(=O)Nc1ccc(Cl)cc1,32.5,-1.38,-0.232,0.9,12.8,0.7
Cn1c(O)c(C(=N)COc2cccc(Cl)c2)c(=O)n(C)c1=O,-6.3,-0.252,·,1,4.0,1.1
CCCCCCN=C(C)c1c(O)n(Cc2ccccc2)c(=O)[nH]c1=O,-11.4,0.304,·,0.8,20.3,1.1
Cc1ccc2c(c1)CC1(CN2C)C(=O)NC(=O)N(CCC2=CCCCC2)C1=O (stereo not drawn),28.9,0.0149,-0.0729,0.6,44.2,0.7
O=c1[nH]c(=O)n(CCC2=CCCCC2)c(O)c1C=Nc1cccc(F)c1,5.4,-0.492,·,1.1,-11.8,0.9
C[C@H]1CCC[C@@H](O)CCC/C=C/c2cc(O)cc(O)c2C(=O)O1,89.1*,-0.0851,·,0.2,77.6*,0.1
OC1(c2ccc(F)cc2)CC2CCC(C1)N2Cc1nnnn1C1CCCC1 (stereo not drawn),87.7*,0.53,0.258,0.2,81.1*,0.1
CC1CCN(S(=O)(=O)c2ccc(NN=C(C#N)C#N)cc2)CC1,3.5,-0.566,·,0.1,93.5*,1
Cc1ccc2c(c1)CC1(CN2C)C(=O)NC(=O)N(C(C)C)C1=O (stereo not drawn),81.8*,-1.64,0.706,0.7,29.8,0.2
COC(=NC1CCCC1)C(O)c1c[nH]c2ccccc12 (stereo not drawn),·,0.0279,-0.57,·,·,·
Cc1cccc(-n2c(C)nc3ccccc3c2=O)n1,·,-2.12,·,·,·,·
O=c1cccc2n1CC1CC2CN(c2ncnc3c2cnn3-c2ccc(Cl)cc2)C1 (stereo not drawn),-15.0,-0.294,0.369,0.9,12.0,1.1
Cc1ccc2c(c1)CNc1ccccc1O2,71.3*,0.0555,1.46,0.8,24.8,0.3
Cc1nonc1-c1nc(-c2nonc2N)n[nH]1,-3.5,0.303,-0.451,0.9,7.3,1
C[C@H]1CCC[C@H](O)CCCCCc2cc(O)cc(O)c2C(=O)O1,81.0*,0.00516,0.0115,0.6,44.1,0.2
CC(C)(C)n1c(O)c(C=Nc2ccc3c(c2)CCC3)c(=O)[nH]c1=O,38.5,0.395,-0.343,0.3,73.8*,0.6

# Source: PubChem BioAssay
